aGal spleen mod – qHTS Assay for Inhibitors and Activators of Human alpha-Galactosidase From Spleen Homogenate | human spleen homogenate, 4MU-alpha-Gal fluorescence, 40 min | AID 2107, 2009 | Potency, µM (doses to about 80 µM), for inactives: top-dose activity change, negative = inhibition, hits mostly inhibitors | 240,000 compounds, 0.008% hits;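 also: potency is read from the fitted curve at half-maximal effect; 0% = enzyme with vehicle and -100% = no enzyme basal signal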
Target sequence (P06280 32-429 limits assumed): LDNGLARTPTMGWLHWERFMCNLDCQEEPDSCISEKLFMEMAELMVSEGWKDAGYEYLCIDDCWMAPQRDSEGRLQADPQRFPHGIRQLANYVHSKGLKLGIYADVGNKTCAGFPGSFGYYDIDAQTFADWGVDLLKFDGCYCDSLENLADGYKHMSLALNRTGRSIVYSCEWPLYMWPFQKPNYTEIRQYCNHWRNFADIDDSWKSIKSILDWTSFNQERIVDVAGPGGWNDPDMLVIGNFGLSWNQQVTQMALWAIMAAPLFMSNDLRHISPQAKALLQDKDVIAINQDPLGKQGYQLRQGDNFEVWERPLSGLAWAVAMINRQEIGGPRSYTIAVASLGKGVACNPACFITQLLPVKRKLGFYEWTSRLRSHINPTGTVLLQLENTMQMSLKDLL
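qHTS titration in buffer at pH 5.0. Alpha-galactosidase activity in spleen homogenate was measured via 4-methylumbelliferone release from 1 mM fluorogenic substrate after 40 min at 37C and a pH 10 stop. AC50 came from Hill fits of control-normalized data.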
GLA inh pH 4.5 – qHTS Assay for Inhibitors of Human alpha-Galactosidase at pH 4.5; purified enzyme, 4-MU-alpha-Gal fluorescence, pH 4.5; activity change, negative = inhibition, % at 105 µM; 230,000 tested, under 10 active;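 also: 0% = full activity with enzyme and -100% = basal without enzyme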
Integrin act MD – qHTS for Activators of Integrin-Mediated Alleviation for Muscular Dystrophy; alpha7betagal myoblasts, beta-gal FDG fluorescence, 48 h; Potency, µM (highest dose often 38.3 µM), without a hit: at the top dose activation, usual class: activators; 350,000 compounds, 0.064% hits; AID 624291, 2012;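 also: potency is read from the fitted curve at half-maximal effect; 100% = response of the positive control SU9516; nearly all actives have a fitted effect of over 60% in size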
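alpha7betagal+/- myoblasts (passage 13, 250/well) treated 48 h at 37C with compounds at 1:260 dilution of DMSO stock. Lysed, then beta-galactosidase activity read as FDG fluorescence (ex 480/em 540) after 30 min, with pre-read for autofluorescence.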
MLL CXXC-DNA inh – qHTS Fluorescence Polarization Assay for Inhibitors of MLL CXXC domain - DNA interaction. Potency, µM (doses to about 115 µM), for the others: top-dose activity change, negative = inhibition, actives largely listed as inhibitors. MLL-CXXC / FITC-HOXA9 DNA fluorescence polarization. 290,000 compounds, 0.037% hits. Histone-lysine N-methyltransferase 2A (Homo sapiens), Q03164. AID 2662, 2010; active = well fitted inhibition curve with a large enough effect in the polarisation, with a control signal flat, not every such curve was filed as active; inconclusive = small, poorly fitted or top-dose-only effect, or effect the other way, or a change in a side signal; inactive = no such curve, though single readings can be large or run the other way; the % refers to the polarisation; also: potency is read from the fitted curve at half-maximal effect
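Steps: dispense CXXC domain solution (7 uM) → pin compounds or unlabeled HOX-A9 DNA control → 5 min ambient → add FLSN-HOX-A9 solution (50 nM) → spin → 30 min ambient → fluorescence polarization. Tris pH 7.5/NaCl/DTT/BSA buffer.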
Menin-MLL FL inh – qHTS Assay for Inhibitors Targeting the Menin-MLL Interaction in MLL Related Leukemias: Competition With Fluorescein Labeled MLL-derived Peptide; FP activity change, % at 61.4 µM; AID 1766, 2009; Fluorescence polarization, fluorescein-MLL peptide displacement from menin; 290,000 tested, under 10 active; active = well fitted curve in the direction sought with a large enough effect in the polarisation, not every such curve was filed as active; inconclusive = small, poorly fitted or top-dose-only effect, or effect the other way, or a change in a side signal; inactive = no such curve, though single readings can be large or run the other way; the % refers to the polarisation; also: % of control where 0% means no effect
Menin MLL FP TR – qHTS Assay for Inhibitors Targeting the Menin-MLL Interaction in MLL Related Leukemias: Competition With Texas Red Labeled MLL-derived Mutant Peptide; O00255; Menin + Texas Red MLL mutant peptide, fluorescence polarization; Potency, µM (top dose mostly 61.6 µM), for the others: at the highest dose FP activity change, negative = inhibition, hits mostly inhibitors; 270,000 compounds, 0.23% hits; active = well fitted inhibition curve with a large enough effect in the polarisation, with a control signal flat, not every such curve was filed as active; inconclusive = small, poorly fitted or top-dose-only effect, or effect the other way, or a change in a side signal; inactive = no such curve, though single readings can be large or run the other way; the % refers to the polarisation; also: potency is read from the fitted curve at half-maximal effect; % of control where 0% means no effect
An asterisk follows results filed as active; u = inconclusive; x = no result given; ! = repeats disagree; [ ] = dose if it differs, or a comment. Shown is part of a subset that was picked to be rich in hits. Unless noted, calls follow the shape of the dose curve; as a rule, active = well fitted curve in the direction sought with a large enough effect; inconclusive = small, poorly fitted or top-dose-only effect, or another doubt; inactive = no such curve, though single readings can be large; an effect the other way counts as inactive or inconclusive.

SMILES	aGal spleen mod	GLA inh pH 4.5	Integrin act MD	MLL CXXC-DNA inh	Menin-MLL FL inh	Menin MLL FP TR
[O]=[Bi][O]C(=O)[O][Bi]=[O]	x	x	x	1%	8	11%
CCOc1ccc2nc3cc(NCc4ccc(OC)cc4)ccc3c(N)c2c1	x	x	-73%	7%	u	11µM*
Cc1ccc(S(=O)(=O)Oc2ccc(N=Nc3ccc(-c4ccc(N=Nc5c(O)ccc6cc(S(=O)(=O)O)cc(S(=O)(=O)O)c56)c(C)c4)cc3C)cc2)cc1	9%	x	x	x	x	x
COC(=O)c1nnc(N[C@@H](Cc2c[nH]c3ccccc23)C(=O)OC)nc1C(=O)OC	29%	-6	x	x	-1	0%
Oc1nc(Nc2ccc(F)cc2)sc1/C=C1\C=Nc2ccccc21	-4%	-11	-1%	24%	25	x
CC(C)(C)NC(=O)CSc1nc(-c2ccc(F)cc2)cs1	8%	-19	4%	-3%	-1	-3%
CC(C)C[C@@H](CC(=O)N[C@@H](CCC(=O)O)CC(=O)O)NC(=O)[C@@H]1CNCC[C@H]1NC(=O)C[C@@H](NC(=O)C[C@H](CO)NC(=O)[C@@H]1CNCC[C@H]1N)C(C)C	4%	0	x	x	-1	3%
CCn1cc(C(=O)NCCc2ccc(OC)c(OC)c2)c(=O)c2cc(S(=O)(=O)N3CCOCC3)ccc21	x	x	9%	8%	0	16µM*
O=C(Cn1c(=O)oc2cc(S(=O)(=O)N3CCCC3)ccc21)Nc1ccc(C(F)(F)F)cc1	-2%	6	12%	13%	-1	25µM*
COc1cc(C2C(C#N)=C(N)Oc3c2ccc2ccccc32)ccc1OCC(=O)Nc1ccccc1C (stereo unspecified)	-10%	-9	-36%	26%	4	25µM*
CC1=C[C@@H](O)CC(C)(C)[C@@H]1/C=C/C(C)=C/C=C/C(C)=C/C=C/C=C(C)/C=C/C=C(C)/C=C/C1=C(C)C[C@H](O)CC1(C)C	x	x	x	6%	-2	-17%
COC(=O)c1c(-n2c(C)cc(C=O)c2C)sc2c1CCCC2	-9%	x	-20%	24%	3	28µM*
COc1ccccc1/C=C/CN1CCN(Cc2ccc(C)o2)C(CCO)C1 (stereo unspecified)	3%	4	28%	1%	-1	-4%
CCOC(=O)C(=Cc1ccc(Br)cc1)C(=O)OCC	-4%	1	-63%	-7%	4	28µM*
COc1ccc2c(c1)C(=O)[C@H](OC(=O)NCc1ccco1)[C@@H](c1ccc(OC)c(Br)c1)O2	4%	-1	x	x	0	4%
Cn1c(=O)c2c(nc(Sc3ncnn3CC(=O)NC3CCCCC3)n2C)n(C)c1=O	15%	5	11µM*	-2%	1	x
COc1cc2c3nnc(-c4ccc(F)cc4)c-3cn(Cc3ccccc3F)c2cc1OC	1%	-5	0%	u	u	-10%
COC(=O)C1=C(C)NC(C)=C(C(=O)OC)C1c1ccccc1OCc1c(C)no[n+]1[O-]	-3%	-1	2.8µM*	-1%	2	4%
COc1ccc(CCNC(=O)c2nn(C)c3c2CS(=O)(=O)c2ccccc2-3)cc1OC	x	x	4.5µM*	47%	2	u
C=CCC(O)c1ccccc1 (stereo unspecified)	-6%	4	x	x	3	14%
CCOc1ccc2noc3c2c1C(=O)c1ccccc1-3	6%	-5	-13%	u	u	8.9µM*
COC(=O)COc1ccc(NC(=O)Cn2nc(-c3ccccc3)c3ccccc3c2=O)cc1	-1%	1	7%	5%	-1	-12%
COc1cccc(NC(=O)c2ccc3c(c2)CCCC3)c1	x	x	5.6µM*	23%	1	20%
COc1cc2c(cc1OC)C1O[C@](c3ccsc3)(C2)Oc2cc(-c3ccccc3)oc(=O)c21	x	x	x	-1%[23 µM]	11[11.7 µM]	u
COc1ccc(Cl)cc1NC(=O)CC(=O)Nc1cc(Cl)ccc1OC	x	x	14µM*	-6%	6	34%
COc1ccc(S(=O)(=O)Nc2ccc(S(=O)(=O)Nc3nccs3)cc2)cc1	x	x	13µM*	4%	-6	19%
N#Cc1sc2nc(-c3ccccc3)cc(C(F)(F)F)c2c1N	-14%	8	10%	6%	4	18%
